Compound activity (PubChem BioAssay)
SW480 rereplic: A quantitative high throughput screen for small molecules that induce DNA re-replication in SW480 colon adenocarcinoma cells; SW480 DNA re-replication, Hoechst DNA content imaging, 48 h; Potency, µM (highest dose often 46.1 µM), most hits filed as activators; hit rate 1.8% among 340,000; AID 624297, 2012; also: nearly all actives have a fitted effect of over 55% in size
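Compounds, transferred as 23 nL by pin tool, were incubated with cells for 48 hr; DNA content per nucleus was then quantified by Hoechst staining and fluorescence plate imaging.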
KB-3-1 tox: qHTS assay for MDR1-selective chemotherapeutics: Primary screen using the parental adenocarcinoma cell KB-3-1. KB-3-1 viability, CellTiter-Glo ATP luminescence, 72 h. Potency, µM (doses to about 46.1 µM), hits mostly cytotoxic. hit rate 1.4% among 400,000; also: nearly all actives have a fitted effect of over 60% in size
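Cytotoxicity in the drug-sensitive parental line KB-3-1 was scored as loss of CellTiter-Glo luminescence following 72 h incubation with compound. Values come from curve fitting of normalized concentration-response data.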
ELG1 repair inh: qHTS screen for small molecules that inhibit ELG1-dependent DNA repair in human embryonic kidney (HEK293T) cells expressing luciferase-tagged ELG1 | HEK293T ELG1-luciferase reporter, luminescence, 16 h; DNA damage induced by 5-fluorouridine | hit rate 2.3% among 330,000 | Potency, µM (titrated, usually from 46.1 µM), usual class: inhibitors; also: nearly all actives have a fitted effect of over 55% in size
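Step one: seed 2,000 cells per well. Step two: pin-transfer compound or DMSO alongside 5-fluorouridine. Step three: incubate 16 hr, 37 °C, 5% CO2. Step four: add ONE-Glo, wait 30 min, read luminescence.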
MCF10A rereplic: A quantitative high throughput screen for small molecules that induce DNA re-replication in MCF 10a normal breast cells | MCF 10A DNA re-replication, Hoechst nuclear intensity, 48 h | Potency, µM (top dose mostly 46.1 µM), hits mostly activators | hit rate 2.9% among 350,000 | AID 624296, 2012; also: nearly all actives have a fitted effect of over 50% in size
KB-V1 cytotox: qHTS assay for MDR1-selective chemotherapeutics: Primary screen using the drug-selected MDR subline cells KB-V1; hit rate 3.4% among 400,000; Potency, µM (highest dose often 46.1 µM), usual class: cytotoxic; KB-V1 MDR cells viability, CellTiter-Glo, 72 h; AID 1347076, 2019; also: nearly all actives have a fitted effect of over 60% in size
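Luminescent ATP read-out (CellTiter-Glo, 10 min) measures survival of drug-selected KB-V1 MDR cells after 72 h, 37 degrees C compound exposure. Medium: phenol-red-free DMEM, 10% FBS. Values from fitted concentration-response curves.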
Numbers stand for hits; i = inactive; ? = inconclusive; nt = no result given; ! = not active in a repeat. Sampled rows, rich in hits. Any-hit rate of the full collection: about 8.1%. Calls follow the shape of the dose curve; as a rule, active = well fitted curve in the direction sought with a large enough effect; inconclusive = small, poorly fitted or top-dose-only effect, or another doubt; inactive = no such curve, though single readings can be large; an effect the other way counts as inactive or inconclusive.

SMILES | SW480 rereplic | KB-3-1 tox | ELG1 repair inh | MCF10A rereplic | KB-V1 cytotox
CC(C)(C)c1ccc(C(=O)c2c[nH]c(C(=O)NCCCN3CCOCC3)c2)cc1 | i | i | i | ? | 18µM
CC1(CC(=O)Nc2ccccc2)NC(=S)N(c2ccccc2)N1 (configuration not stated) | i | i | ? | i | i
CCN(Cc1ccccc1)S(=O)(=O)c1ccc(C(=O)N(CCCN(C)C)c2nc3cc(OC)ccc3s2)cc1 | ? | i | ? | 16.4µM | i
CCN(CC)S(=O)(=O)c1ccc(N2CC(C(=O)NCc3ccco3)CC2=O)cc1 (configuration not stated) | nt | i | nt | nt | i
O=C(Nc1ccc(Cl)cc1)Nc1ccccc1NS(=O)(=O)c1cccs1 | i | i | i | 18µM | i
CC(=O)c1ccc(NC(=O)COc2ccccc2-c2nc(C)no2)cc1 | nt | i | nt | nt | i
O=C(Nc1ccccc1Br)c1ccc(OC(=S)N2CCOCC2)cc1 | i | i | i | i | i
Cc1oc(-c2cccs2)nc1CNC[C@H]1O[C@@H](n2cnc3c(N)ncnc32)[C@H](O)[C@@H]1O | ? | i | i | i | i
C=CCn1c(SCC#N)nc2ccc(Cl)cc2c1=O | nt | i | nt | nt | i
O=C(c1ccccc1)c1ccc(N2CCOCC2)c(F)c1 | i | i | ? | i | 21µM
Cc1ccc(S[C@@H](CCN2CC[C@H](C)CCC2=O)c2ccccc2)cc1 | i | ? | i | ? | 12µM!
O=C(NNc1c2ccccc2nc2ccccc12)c1ccc(O)cc1 | i | i | ? | i | i
O=C(CCc1c[nH]c2ccccc12)NCc1ccc2c(c1)OCO2 | i | i | i | i | i
O=C(CCC(=O)c1ccccc1)Nc1ccccc1OC(F)F | i | i | i | i | ?
Cc1ccc(NC(=O)C(=O)NCc2ccc(Cl)cc2)cc1 | nt | i | nt | nt | i
CC(=O)c1ccc(Nc2nc3ccccc3nc2-n2nc(C)cc2C)cc1 | nt | i | nt | nt | i
CN(CC1COc2ccccc2O1)C(=O)CCNS(=O)(=O)c1ccc(F)c(Cl)c1 (configuration not stated) | nt | i | nt | nt | i
CCOc1ccc2nc(N/C(N)=N/C(=S)Nc3cccc(C)c3)nc(C)c2c1 | i | i | i | i | 23µM
CCOc1ccc(N2C(=O)C3C(c4ccccc4)=NN(c4ccccc4)C3C2=O)cc1 (configuration not stated) | i | i | i | i | i
CC(C)C(C)(C#N)NC(=O)CSc1ncnc2sc(-c3ccccc3)cc12 (configuration not stated) | i | i | ? | i | 23µM
O=C1NC(=S)S/C1=C\C=C\c1ccc([N+](=O)[O-])o1 | ? | ? | ? | i | 4.1µM
CCc1noc(C)c1C(=O)Nc1nc(-c2ccc(OC)cc2)cs1 | 18µM | i | i | i | i
CCc1cccc(NC(=O)CCc2c(C)nn(-c3ccc(N4CCOCC4)nn3)c2C)c1 | i | i | i | i | i
CCc1ccccc1NC(=O)CN(C)C(=O)c1cccc(S(=O)(=O)N2CCCCCC2)c1 | i | i | i | i | i
COc1ccc(C)cc1S(=O)(=O)N(C)CC(=O)NC1CCCC1 | ? | i | i | i | 12µM
SMILES | SW480 rereplic | KB-3-1 tox | ELG1 repair inh | MCF10A rereplic | KB-V1 cytotox
Cc1cc(C(=O)N2CCN(c3ncccn3)CC2)sc1-c1ccccc1 | i | i | nt | i | 21µM
CCCCn1c(SCC(=O)N(C)C2CCS(=O)(=O)C2)nc2cc(S(N)(=O)=O)ccc21 (configuration not stated) | i | i | i | i | i
CCc1ccc(NS(=O)(=O)c2ccc3[nH]cc(C(=O)NC4CCCC4)c(=O)c3c2)cc1 | nt | i | nt | nt | i
COc1ccc(C(=O)NCCc2cc3c(OC)ccc(OC)c3[nH]c2=O)cc1OC | i | i | ? | i | ?
Cc1cc(N2CCOCC2)nc2ccc(NC(=S)N3CCN(c4ccccc4)CC3)cc12 | ? | ? | i | i | i
COc1cccc(C(=O)SC2=NCCS2)c1 | i | i | i | 14.6µM | i
CS(=O)(=O)N1CCc2cc(S(=O)(=O)N3CCN(Cc4ccc5c(c4)OCO5)CC3)ccc21 | i | i | ? | i | 21µM
O=C(O)c1ccc2c3c(ncnc13)-c1ccccc1C2=O | ? | ? | ? | 2.3µM | i
COC(=O)[C@@]12C[C@@H](CC(=O)NCC34CC5CC(CC(C5)C3)C4)C(=O)N(CCc3ccc(OC)c(OC)c3)C1=CCC(C)(C)C2 | nt | ? | nt | nt | 23µM
CS(=O)(=O)N(Cc1ccc(Cl)cc1)c1ccc(C(=O)N2CCN(c3ccccc3)CC2)cc1 | i | ? | ? | i | ?
